Measurements as given in PubChem BioAssay AID1852 (Sanford-Burnham Center for Chemical Genomics, 2009).
Among all 2,500 compounds or so, about 1,100 (44%) were called active.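 How the source made its calls: active means inhibition above 50% at 4 µM in the single-point screen; inactive means inhibition of 50% or less.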 So high a share suggests a set chosen from earlier hits. Some of the results follow.

Test: TNF-a-driven NF-kB reporter inhibitors, primary screen, selectivity assay for NOD1/NOD2 signaling inhibitor project, cell-based, HEK293T NF-kB-Luc, luminescence (AID 1852)
Details: TNF-a induced, 14 h, at 4 µM, hits give high values

inhibition, active:
O=[N+]([O-])c1cccnc1S(=O)(=O)c1ccccc1 69.6%
COc1ccc(-c2csc3ncnc(NCCCO)c23)cc1 60.7%
O=C(CCCN1C(=O)/C(=C/c2ccccc2Cl)SC1=S)NNC(=O)c1ccncc1 87%
COc1ccc(-c2cnc(N)nc2-c2ccc(OC)cc2O)cc1 70.5%
Cn1c(=O)c2c(nc(NCc3ccco3)n2C/C=C/c2ccccc2)n(C)c1=O 78.2%
CC(C)C(=O)NC(c1cccs1)c1cc([N+](=O)[O-])c2cccnc2c1O (configuration not stated) 54.8%
COc1ccccc1C(=O)Nc1nc2ccccc2s1 65.3%
O=C(c1ccc(S(=O)(=O)c2ccccc2Cl)c([N+](=O)[O-])c1)N1CCN(Cc2ccccc2)CC1 56.1%
COc1ccc2[nH]c(=O)c3c(c2c1)OC(C)(C)C=C3 74.7%
Cc1cc(C)cc(OCC(=O)OC/C(O)=C(\C#N)c2nc3ccccc3[nH]2)c1 103%
CC(=O)NC(c1ccc(C)cc1)c1cc([N+](=O)[O-])c2cccnc2c1O (configuration not stated) 76.4%
Cc1ccc2nc(NC(=O)CSCC(=O)OCC(=O)c3ccc(Br)cc3)sc2c1 75.2%
O=C(Nc1ccccc1C(=O)O)c1cccc(NS(=O)(=O)c2ccc(Br)cc2)c1 55.5%
COC(=O)Cc1[nH]n(-c2nc3ccccc3s2)c(=O)c1C(C)=Nc1ccc(C)cc1 55.7%
COc1ccccc1OCC(=O)OC/C(O)=C(\C#N)c1nc2ccccc2[nH]1 98.2%
COc1ccc(CCNC(=O)C(C)n2nc(C)c3c(C)n(-c4ccc(C)cc4)nc3c2=O)c(OC)c1 (configuration not stated) 56.1%
Cc1ccc(-c2csc(NC3OC(=O)c4ccccc43)n2)cc1 (configuration not stated) 74.1%
CN(C)/C=C/c1c([N+](=O)[O-])c2ccc(O)cc2n1-c1ccccc1 83.5%
Cc1ccc(-n2nc3c(=O)n(C(C)C(=O)NCCC4=CCCCC4)nc(C)c3c2C)cc1 (configuration not stated) 54.3%
COc1cccc(/C=N/NC(=O)CNC(=O)/C=C\c2ccccc2)c1O 82.6%
CCN(CC)S(=O)(=O)c1ccc(Oc2ccc(S(=O)(=O)N(CC)CC)cc2)cc1 70.1%
CC1CCCCN1c1ncnc(N)c1[N+](=O)[O-] (configuration not stated) 59.2%
CCOC(=O)N1CCN(C(=O)c2ccc(Cn3c(=S)[nH]c4cc5c(cc4c3=O)OCO5)cc2)CC1 55.2%
O=C(CCCN1C(=O)/C(=C/c2ccccc2Cl)SC1=S)NNC(=O)c1ccc(Cl)cc1 76.9%
C/C(=N\Nc1nc2ccccc2[nH]1)c1ccccn1 101%
Cc1nc(N)c(C#N)c(-c2cccnc2)c1-c1ccccc1 98.5%
CCN1/C(=C/c2ccc3cc(C)ccc3[n+]2CC)Sc2cc(C)c(C)cc21 54.5%
COc1ccc(S(=O)(=O)Nc2ccccc2C(=O)Nc2nc(-c3ccc(F)cc3)cs2)cc1OC 81.4%
COc1ccc2c(C(=O)CCl)c[nH]c2c1 66.7%
COc1cccc(CN(C)C(=O)c2cc(COc3ccc4ncccc4c3)on2)c1 56.4%
Cc1ccc(S(=O)(=O)Nc2cccc3ncccc23)s1 96.4%
O=C(/C(=C\c1ccccc1)c1nc2ccccc2[nH]1)c1ccc(Cl)cc1 94.9%
O=c1c(Cl)c(Cl)cnn1Cc1nnc(-c2ccccc2Br)o1 108%
CNC1=C(N(C(C)=O)c2ccc(Br)cc2)C(=O)c2ccccc2C1=O 98.3%
Cc1c(CCC(=O)O)c(=O)oc2c(C)c3occ(-c4ccc(Cl)cc4)c3cc12 59.5%
CC(=O)c1cccc(NC(=O)/C=C/c2ccc([N+](=O)[O-])s2)c1 99.5%
CCCC(Oc1ccc(Br)cc1)c1nc2c3cc(OC)c(OC)cc3nc(=S)n2[nH]1 (configuration not stated) 104%
Cc1noc(C)c1CSc1nc2ccccc2nc1NS(=O)(=O)c1ccc(Cl)cc1 102%
COCCn1c(C)cc(C(=O)COc2ccc(C)nc2[N+](=O)[O-])c1C 79.2%
CC1=C(C(=O)OCc2ccc3c(c2)OCO3)C(c2ccc(F)cc2)NC(=O)N1 (configuration not stated) 104%
CCc1cc(C(=O)NC2CCCc3c2cnn3-c2cccc(C)c2C)n(C)n1 (configuration not stated) 59.1%
CC1(C)N=C(N)N=C(N)N1c1ccc(OCCCOc2ccccc2)c(Cl)c1 59.9%
O=C(NCCc1ccccc1F)c1ccc2c(c1)OCCO2 80.8%
O=C(Nc1nnc(-c2ccco2)o1)c1ccc2ccccc2c1 77.9%
O=C(Nc1ccc(Cc2ccncc2)cc1)c1ccc(S(=O)(=O)N2CCCC2)cc1 50.3%
O=C(OCn1ncc(Br)c(Br)c1=O)c1ccccc1Cl 79.3%
Cc1cc(C(=O)CCl)c(C)n1CCc1ccc(F)cc1 55.6%
CC1Cc2ccccc2N1C(=S)NC(=O)c1cccc(Br)c1 (configuration not stated) 103%
COc1ccc(NC(=O)/C(Cl)=C(/Cl)S(=O)(=O)Cc2ccccc2)cn1 92.3%
Cc1ccc(S(=O)(=O)Nc2cc(C(C(=O)OC(C)C)C(=O)C(F)(F)F)c(O)c3ccccc23)c(C)c1 (configuration not stated) 72%

inhibition, inactive:
COc1cccc2sc(N(CCCN(C)C)C(=O)CCS(=O)(=O)c3ccccc3)nc12 44.2%
Cc1ccc(S(=O)(=O)NC(CC(C)C)C(=O)N2CC(C)OC(C)C2)cc1 (configuration not stated) 9.2%
COc1ccc(C(=O)/C=C/C(=O)N(CC(=O)NC2CCCCC2)Cc2ccccc2OC)c(O)c1 33.1%
CCc1cc2c3c(c1)C(C)CC(C)(C)N3C(=O)/C2=C1\SC(=O)NC1=O (configuration not stated) 6.9%
COC(=O)c1ccc2c(=O)[nH]c(CCl)nc2c1 43.1%
O=C(CCl)N1c2ccccc2SCC1c1ccccc1 (configuration not stated) 32.2%
Cc1ccc(-c2cc(C(=O)N/N=C/c3ccc([N+](=O)[O-])o3)c3ccccc3n2)o1 6.6%
COc1cccc(C(=O)/C=C/c2ccc(OCC#N)c(OC)c2)c1 -58.9%
Cc1cc(C(=O)COc2cccnc2[N+](=O)[O-])c(C)n1-c1ccccc1F 38.6%
CCc1ccc(S(=O)(=O)Nc2ccc(O)c3ccccc23)cc1 36.3%
CC(C)c1ccc(-c2csc(NC(=O)c3cccs3)c2C(=O)O)cc1 16.6%
COc1ccccc1NS(=O)(=O)c1cccc(NC(=O)Nc2ccc(Cl)cc2)c1 46.4%
CCCCOC(=O)c1[nH]c2c(c1C)C(=O)CC(c1cc(OC)c(OC)c(OC)c1)C2 (configuration not stated) 47.1%
O=C(N/N=C/c1cn(-c2ccccc2)nc1-c1cc2ccccc2o1)c1c[nH]c2ccccc12 -224%
CCN(Cc1ccncc1)C(=O)CC1C(=O)NCCN1Cc1ccc(F)c(F)c1 (configuration not stated) 1.3%
O=C1CCSc2ccc(Cl)cc2N1Cc1cccc(Cl)c1 17.4%
CCOC(=O)c1cc(C(=O)Nc2ccc(S(=O)(=O)Nc3ccc(OC)cc3)cc2)nn1C 18.6%
CCS(=O)(=O)c1ccc2oc(SCC(=O)NC3CCCC(C)C3C)nc2c1 (configuration not stated) 15.3%
Cc1cc(NC(=O)c2ccccc2NS(=O)(=O)c2c(C)c(C)cc(C)c2C)no1 9.8%
COc1cc(C)c(Br)cc1S(=O)(=O)NCc1ccncc1 30.4%
CC1CN(C(=O)/C=C/c2ccc([N+](=O)[O-])s2)CC(C)O1 (configuration not stated) 41%
COc1cccc(-n2nc(C#N)c(Cl)cc2=O)c1 45.7%
COc1ccc2cc3c(N)nn(C(=O)c4ccc(Cl)c([N+](=O)[O-])c4)c3nc2c1 43.3%
O=S(=O)(Nc1nc2ccccc2nc1Cl)c1ccc(Br)cc1 20.8%
CC(C)Cc1ccc(S(=O)(=O)Nc2ccccn2)cc1 15.7%
O=[N+]([O-])c1ccccc1S(=O)(=O)Nc1cccc2cccnc12 35%
CCN(CC)S(=O)(=O)c1cccc(NC(=O)CNc2cccc(S(=O)(=O)N3CCCC3)c2)c1 41.7%
CC(C)(C)C(=O)Cn1ncc(Cl)c(Cl)c1=O 10.7%
CCc1ccc(S(=O)(=O)Nc2cc(SCC(=O)O)c(O)c3ccccc23)cc1 8%
O=C(COc1ccc(Cl)cc1)Nc1nc(-c2ccncc2)cs1 20.3%
COc1ccc(-n2nc3c(c2NC(=O)CCl)CSC3)cc1 -4.5%
N#Cc1ccc(NC(=O)Nc2ccc(Cl)cc2)cc1 22.5%
COc1ccccc1OCCCOc1cccc(/C=C2\SC(=O)NC2=O)c1 3.3%
Cc1ccc(-n2c(C)cc(/C=c3/sc4nc5ccccc5n4c3=O)c2C)cc1 -32%
Cc1ccccc1-n1cnc2c(sc3nc(N4CCOCC4)c4c(c32)CCCC4)c1=O 18.7%
COc1ccc(/C=C2\SC(=S)N(CCCC(=O)NNC(=O)c3ccccc3O)C2=O)cc1 35.4%
CCCCCCc1cc2cc(S(=O)(=O)c3ccc(F)c(Cl)c3)c(=O)oc2cc1O 38.7%
CC(C)CCn1c(Sc2nc3ccccc3o2)nc2c1c(=O)[nH]c(=O)n2C 26.6%
Cc1cc(C(=O)COc2cccnc2[N+](=O)[O-])c(C)n1Cc1cccs1 38.6%
CCn1c(SCC(=O)Nc2nc(-c3ccccc3)cs2)nnc1-c1ccccc1 34.3%
CCOC(=O)c1ccc(NC(=O)c2ccc(CN3CCc4ccccc4C3)cc2)cc1 46.3%
Cn1c(Sc2ccc(Cl)cc2)c(C=O)c2ccccc21 34.4%
